Data from PubChem BioAssay (Tox21).
Unmarked numbers belong to inactive results. Records with an inconclusive call do not appear. Where a call stands in place of a potency, no number is given. Active and inactive are the calls of the source. Unless noted, calls follow the shape of the dose curve; as a rule, active = well fitted curve in the direction sought with a large enough effect in the repeat runs; inconclusive = weak or mixed curves; inactive = no such curve, though single readings can be large; an effect the other way counts as inactive or inconclusive.

Columns and labels:
[1] = qHTS assay to test for compound auto fluorescence at 535 nm (green) in HEK293 cells (AID 720680)
[2] = qHTS assay to test for compound auto fluorescence at 460 nm (blue) in HEK293 cell free culture (AID 720681)
Method in brief: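 Test compounds were pinned into cell-free culture medium (DMEM with 10% FBS) and fluorescence was read directly at Ex/Em 405/460 nm. Signals were expressed as fluorescence equivalents of triamterene, with DMSO vehicle as control.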

[3] = qHTS assay to test for compound auto fluorescence at 590 nm (red) in HEK293 cell free culture (AID 720683)
Method in brief: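 Tox21 10K library compounds were pinned into cell-free DMEM with 10% FBS and fluorescence was read at excitation 540 nm. Activity is expressed as Rose Bengal sodium equivalency.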

[4] = qHTS assay to test for compound auto fluorescence at 590 nm (red) in HepG2 cell free culture (AID 720684)
Method in brief: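 Readout: intrinsic compound fluorescence at 590 nm emission after 540 nm excitation, scaled to Rose Bengal sodium. Matrix was cell-free MEM with 10% FBS; DMSO vehicle wells served as control.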

[5] = qHTS assay to test for compound auto fluorescence at 460 nm (blue) in HepG2 cell free culture (AID 720685)
Method in brief: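 Cell-free plates of MEM plus 10% FBS received 23 nL compound or DMSO vehicle; blue-channel (405/460 nm) intensity scored against triamterene as reference fluorophore.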

[6] = qHTS assay to test for compound auto fluorescence at 535 nm (green) in HepG2 cell free culture (AID 720686)
[7] = qHTS assay to test for compound auto fluorescence at 460 nm (blue) in HepG2 cells (AID 720687)
Method in brief: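 Cells (2,000/well in MEM with 10% FBS) attached overnight at 37 C, then were exposed to compound or DMSO for 1 hr at 37 C, 5% CO2. Fluorescence read at Ex/Em 405/460 nm, expressed as triamterene-equivalent signal.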

[8] = qHTS assay to identify small molecule antagonists of the glucocorticoid receptor (GR) signaling pathway - cell viability counter screen (AID 720693); also: nearly all actives have a fitted effect of over 55% in size
[9] = qHTS assay to identify small molecule antagonists of the androgen receptor (AR) signaling pathway - cell viability counter screen (AID 743033; also: nearly all actives have a fitted effect of over 45% in size)
[10] = qHTS assay to identify small molecule antagonists of the androgen receptor (AR) signaling pathway using the MDA cell line - cell viability counter screen (AID 743041; also: nearly all actives have a fitted effect of over 45% in size)
Method in brief: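 qHTS viability read-out; MDA-kb2 AR-luc; R1881-stimulated; 16 h exposure at 37C, 0% CO2; CellTiter-Fluor, 30 min; fluorescence intensity.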

[11] = qHTS assay to identify small molecule antagonists of the thyroid receptor (TR) signaling pathway - cell viability counter screen (AID 743064); also: nearly all actives have a fitted effect of over 50% in size; also: potency is read from the fitted curve at half-maximal effect
Method in brief: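 Counter screen for cytotoxicity: compound plus T3 (1 nM final) on GH3.TRE-Luc cells, 23.5 h at 37 °C, then fluorescence viability readout with CellTiter-Fluor.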

[12] = target: Glucocorticoid receptor (Homo sapiens) (UniProt P04150); test: qHTS assay to identify small molecule agonists of the glucocorticoid receptor (GR) signaling pathway (AID 720691; active = well fitted activation curve with a large enough effect in the signal ratio in the repeat runs, not every such curve was filed as active; the % refers to the signal ratio; also: potency is read from the fitted curve at half-maximal effect)
Sequence of Glucocorticoid receptor (Homo sapiens) (P04150 whole entry, looked up): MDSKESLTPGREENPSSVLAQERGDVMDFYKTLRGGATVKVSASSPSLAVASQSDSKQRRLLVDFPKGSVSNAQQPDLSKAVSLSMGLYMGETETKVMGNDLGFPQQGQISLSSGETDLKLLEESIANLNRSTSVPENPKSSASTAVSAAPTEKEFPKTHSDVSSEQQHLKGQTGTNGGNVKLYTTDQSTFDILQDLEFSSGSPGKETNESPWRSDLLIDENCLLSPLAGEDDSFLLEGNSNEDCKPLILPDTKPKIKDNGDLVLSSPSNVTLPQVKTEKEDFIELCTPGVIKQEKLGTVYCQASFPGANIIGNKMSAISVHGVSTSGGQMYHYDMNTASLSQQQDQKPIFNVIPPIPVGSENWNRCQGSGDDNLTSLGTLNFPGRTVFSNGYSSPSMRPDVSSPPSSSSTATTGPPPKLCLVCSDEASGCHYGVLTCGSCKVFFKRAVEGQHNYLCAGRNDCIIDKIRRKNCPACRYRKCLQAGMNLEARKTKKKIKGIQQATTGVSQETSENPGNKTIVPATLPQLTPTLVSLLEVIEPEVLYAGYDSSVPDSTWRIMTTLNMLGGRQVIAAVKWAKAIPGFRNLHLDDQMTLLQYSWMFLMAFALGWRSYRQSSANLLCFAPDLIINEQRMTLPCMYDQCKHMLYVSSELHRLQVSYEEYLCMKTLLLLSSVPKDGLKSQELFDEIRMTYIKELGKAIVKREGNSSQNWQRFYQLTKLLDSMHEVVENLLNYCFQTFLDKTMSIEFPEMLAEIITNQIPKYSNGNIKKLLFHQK
Method in brief: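 Cells: GR-bla HeLa, endogenous GR with stably integrated GRE-beta-lactamase reporter. Treatment 18 h, 37 C, compounds delivered in DMSO. Detection via LiveBLAzer B/G FRET substrate, 2 h RT, fluorescence intensity.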

[13] = target: Glucocorticoid receptor (Homo sapiens) (UniProt P04150); test: qHTS assay to identify small molecule antagonists of the glucocorticoid receptor (GR) signaling pathway (AID 720692; active = well fitted inhibition curve with a large enough effect in the signal ratio in the repeat runs, not every such curve was filed as active; the % refers to the signal ratio)
Method in brief: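 Quantitative HTS in antagonist format: HeLa cells expressing endogenous GR and a stably integrated GRE-bla reporter, stimulated with 5 nM dexamethasone (final) alongside test compounds for 18 h.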

[14] = qHTS assay for identifying genotoxic compounds that show differential cytotoxicity against isogenic chicken DT40 cell lines with known DNA damage response pathways - wild type cell line (AID 743012); also: nearly all actives have a fitted effect of over 60% in size; also: potency is read from the fitted curve at half-maximal effect
Method in brief: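 Luminescent ATP viability signal (CellTiter-Glo, 30 min RT) recorded after wild type DT40 cells were incubated with compounds for 40 h at 37 C/5% CO2.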

[15] = qHTS assay for identifying genotoxic compounds that show differential cytotoxicity against isogenic chicken DT40 cell lines with known DNA damage response pathways - Rev3 mutant cell line (AID 743014); also: nearly all actives have a fitted effect of over 55% in size; also: potency is read from the fitted curve at half-maximal effect
[16] = qHTS assay to identify small molecule antagonists of the thyroid receptor (TR) signaling pathway (AID 743065); also: nearly all actives have a fitted effect of over 55% in size; also: potency is read from the fitted curve at half-maximal effect
Method in brief: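 GH3.TRE-Luc rat pituitary cells carrying two TR response elements driving luciferase were plated for 4 h, given compound plus 1 nM T3 (final), and incubated 23.5 h at 37 C. ONE-Glo luminescence measured reporter inhibition; CellTiter-Fluor fluorescence tracked cytotoxicity.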

[17] = qHTS assay for identifying genotoxic compounds that show differential cytotoxicity against isogenic chicken DT40 cell lines with known DNA damage response pathways - Rad54/Ku70 mutant cell line (AID 743015); also: nearly all actives have a fitted effect of over 60% in size; also: potency is read from the fitted curve at half-maximal effect
[18] = qHTS assay to test for compound auto fluorescence at 535 nm (green) in HEK293 cell free culture (AID 720682)
Method in brief: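 Using fluorescein as calibrant, autofluorescence was quantified at 485/535 nm in cell-free DMEM containing 10% FBS after pintool addition of compound or vehicle.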

[19] = target: Androgen receptor (Homo sapiens) (UniProt P10275); test: qHTS assay to identify small molecule agonists of the androgen receptor (AR) signaling pathway (AID 743036; active = well fitted activation curve with a large enough effect in the signal ratio in the repeat runs, with a control signal flat, not every such curve was filed as active; the % refers to the signal ratio)
Sequence of Androgen receptor (Homo sapiens) (P10275 whole entry, looked up): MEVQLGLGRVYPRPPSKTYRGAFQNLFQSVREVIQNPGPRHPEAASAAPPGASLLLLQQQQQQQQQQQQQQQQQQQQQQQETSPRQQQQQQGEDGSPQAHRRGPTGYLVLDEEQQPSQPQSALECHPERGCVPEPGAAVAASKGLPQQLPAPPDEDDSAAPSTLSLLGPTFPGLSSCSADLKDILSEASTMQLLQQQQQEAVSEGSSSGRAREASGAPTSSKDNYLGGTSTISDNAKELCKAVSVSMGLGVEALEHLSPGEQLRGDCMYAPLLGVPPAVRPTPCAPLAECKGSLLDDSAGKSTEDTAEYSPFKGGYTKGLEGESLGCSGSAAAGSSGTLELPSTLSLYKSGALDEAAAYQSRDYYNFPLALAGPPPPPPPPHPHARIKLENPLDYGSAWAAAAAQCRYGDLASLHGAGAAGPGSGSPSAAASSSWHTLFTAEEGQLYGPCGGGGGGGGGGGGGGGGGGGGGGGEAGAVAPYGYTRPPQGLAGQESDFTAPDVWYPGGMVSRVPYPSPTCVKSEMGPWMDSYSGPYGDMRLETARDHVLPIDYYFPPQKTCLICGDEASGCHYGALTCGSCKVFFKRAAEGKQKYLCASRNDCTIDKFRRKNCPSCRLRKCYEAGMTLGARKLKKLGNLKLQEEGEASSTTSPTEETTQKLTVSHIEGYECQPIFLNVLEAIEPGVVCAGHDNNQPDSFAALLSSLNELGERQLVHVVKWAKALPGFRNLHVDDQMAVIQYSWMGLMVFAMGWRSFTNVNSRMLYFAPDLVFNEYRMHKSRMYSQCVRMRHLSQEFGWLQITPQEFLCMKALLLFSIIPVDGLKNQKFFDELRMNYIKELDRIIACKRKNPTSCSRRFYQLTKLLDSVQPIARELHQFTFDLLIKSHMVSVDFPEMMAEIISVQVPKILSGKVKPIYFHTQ
Method in brief: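 In this Tox21 qHTS, 2,000 HEK293 AR-bla cells per well were incubated with compounds for 16 h at 37C and 5% CO2. Fluorescence intensity was recorded 2 h after adding LiveBLAzer B/G FRET substrate at room temperature.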

[20] = target: Androgen receptor (Homo sapiens) (UniProt P10275); test: qHTS assay to identify small molecule agonists of the androgen receptor (AR) signaling pathway using the MDA cell line (AID 743040; also: nearly all actives have a fitted effect of over 20% in size)
Method in brief: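 Agonist activity is measured as luciferase luminescence in human MDA-kb2 cells whose MMTV reporter responds to both AR and GR. Compounds in DMSO incubate 16 h at 37C, 0% CO2, and ONE-Glo is read after 30 min.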

Row | SMILES | outcome [1] | Potency [2] | outcome [3] | outcome [4] | Potency [5] | outcome [6] | Potency [7] | Potency [8] | Potency [9] | Potency [10] | Potency [11] | Potency [12] | Potency [13] | Potency [14] | Potency [15] | Potency [16] | Potency [17] | outcome [18] | outcome [19] | Potency [20]
1 | c1ccc(-c2nc[nH]c2-c2ccccc2)cc1 | inactive | inactive | inactive | inactive | inactive | inactive | inactive | inactive | inactive | inactive | inactive |  |  |  |  |  |  |  |  | 
2 | Oc1ccc(C(O)CNCCCCCCNCC(O)c2ccc(O)c(O)c2)cc1O (stereo unspecified) | inactive | inactive | inactive | inactive | inactive | inactive | inactive | inactive | inactive |  | 15 µM (active) | inactive | inactive | 26.6 µM (active) | 29.8 µM (active) | 29.8 µM (active) |  |  |  | 
3 | CCCCCCCCCO | inactive | inactive | inactive | inactive | inactive | inactive | inactive | inactive |  |  | inactive | inactive | inactive |  |  | inactive |  |  |  | 
4 | COc1ccc2[nH]c(S(=O)Cc3ncc(C)c(OC)c3C)nc2n1 (stereo unspecified) | inactive | inactive | inactive | inactive | inactive | inactive | inactive | inactive | inactive | inactive |  | inactive | inactive | 29.8 µM (active) |  |  | 29.8 µM (active) |  |  | 
5 | CN(c1nccc(=O)[nH]1)C1CCN(c2nc3ccccc3n2Cc2ccc(F)cc2)CC1 | inactive | inactive | inactive | inactive | inactive | inactive | inactive | inactive | inactive | inactive | inactive |  |  | inactive | inactive | inactive | inactive |  |  | 
6 | CC1=CC(=O)/C(=C(/C)O)C(=O)O1 | inactive | inactive | inactive |  | inactive | inactive | inactive | inactive | inactive | inactive | inactive | inactive | inactive | inactive | inactive |  | inactive |  |  | 
7 | CCCC(=O)OCC | inactive | inactive | inactive | inactive | inactive | inactive | inactive | inactive | inactive | inactive |  | inactive | inactive |  |  | inactive | 68.6 µM (active) |  |  | 
8 | C=CC[N+]1([C@H]2C[C@H]3[C@@H]4CC[C@H]5C[C@H](OC(C)=O)[C@@H](N6CCCCC6)C[C@]5(C)[C@H]4CC[C@]3(C)[C@H]2OC(=O)CC)CCCCC1 | inactive | inactive | inactive | inactive | inactive | inactive | inactive | inactive | inactive | inactive | inactive |  |  |  |  | inactive |  |  |  | 
9 | C=CC(=O)OCCOC(=O)CCC(=O)O | inactive | inactive | inactive | inactive | inactive | inactive | inactive | inactive | inactive | inactive | inactive |  | inactive |  | inactive |  | inactive |  |  | 
10 | CCOC(=O)[C@H](CCc1ccccc1)N[C@H]1CCc2ccccc2N(CC(=O)O)C1=O | inactive |  | inactive | inactive | inactive | inactive |  | inactive |  | inactive | 5.31 µM (active) |  |  | 11.9 µM (active) | 23.7 µM (active) | 8.41 µM (active) | 21.1 µM (active) | inactive |  | 
11 | CC(=O)Nc1ccc(/C=N/NC(N)=S)cc1 | inactive | inactive | inactive | inactive | inactive |  | inactive | inactive | inactive | inactive | inactive |  |  | inactive | inactive | inactive | inactive |  |  | 
12 | CC(C)(C)c1cc(CCC(=O)OCC(COC(=O)CCc2cc(C(C)(C)C)c(O)c(C(C)(C)C)c2)(COC(=O)CCc2cc(C(C)(C)C)c(O)c(C(C)(C)C)c2)COC(=O)CCc2cc(C(C)(C)C)c(O)c(C(C)(C)C)c2)cc(C(C)(C)C)c1O | inactive | inactive | inactive | inactive | inactive | inactive | inactive | inactive | inactive | inactive |  | inactive | inactive | inactive | inactive | inactive |  |  |  | 
13 | O=[N+]([O-])c1cccc(Cl)c1Cl | inactive | inactive | inactive | inactive | inactive | inactive | inactive | inactive |  | inactive | inactive | inactive |  | inactive | inactive |  | inactive |  |  | 
14 | C=C(C)C(=O)OCCOc1ccccc1 | inactive | inactive | inactive | inactive | inactive | inactive | inactive | inactive | inactive | inactive | inactive | inactive | inactive |  |  | inactive |  |  | inactive | inactive
15 | CC(Cc1cccc(C(F)(F)F)c1)NCCOC(=O)c1ccccc1 (stereo unspecified) | inactive | inactive | inactive | inactive | inactive |  | inactive | inactive |  |  |  | inactive | inactive | 18.8 µM (active) | 23.7 µM (active) |  | 26.6 µM (active) |  |  | 
16 | Cc1ccccc1N=Nc1ccc(N=Nc2c(O)ccc3ccccc23)c(C)c1 | inactive | inactive | inactive | inactive | inactive | inactive | inactive | inactive | inactive | inactive | inactive |  |  |  | inactive |  |  |  |  | 
17 | O=C(c1ccccc1)c1ccc2n1CCC2C(=O)O (stereo unspecified) | inactive | inactive | inactive |  | inactive | inactive | inactive | inactive | inactive | inactive | inactive |  |  | inactive | inactive | inactive | inactive |  |  | 
18 | CCCCOCCOCCOCCOCCO | inactive | inactive | inactive | inactive |  | inactive | inactive | inactive | inactive |  | inactive |  |  | inactive |  | inactive | inactive |  |  | 
19 | Cc1occc1S | inactive | inactive | inactive | inactive | inactive | inactive | inactive | inactive | inactive |  | inactive | inactive | inactive | 54.5 µM (active) | 61.1 µM (active) |  |  |  |  | 
20 | CN(C)CCCNCCCN | inactive | inactive | inactive | inactive | inactive | inactive | inactive | inactive | inactive | inactive | inactive | inactive | inactive | inactive |  |  |  |  |  | 
21 | NCCCOCCOCCOCCCN | inactive | inactive | inactive | inactive | inactive |  | inactive | inactive |  |  | inactive | inactive | inactive | 5.45 µM (active) | 10.9 µM (active) | inactive | 7.7 µM (active) |  |  | 
22 | CCOC(=O)C1=NN(c2ccccc2)C(=O)C1 | inactive | inactive | inactive | inactive | inactive | inactive | inactive | inactive | inactive | inactive | inactive | inactive |  | inactive |  | inactive | inactive |  |  | 
23 | CC(=O)[C@@]1(O)CC[C@H]2[C@@H]3C[C@H](C)C4=CC(=O)CC[C@]4(C)[C@H]3CC[C@@]21C | inactive | inactive | inactive | inactive | inactive | inactive | inactive | inactive | inactive |  | inactive | 0.0849 µM (active) |  | 16.8 µM (active) | 11.9 µM (active) | 11.9 µM (active) | 21.1 µM (active) |  |  | 
24 | CCN(CC)CCOC(=O)C1(c2ccccc2)CCCC1 | inactive | inactive | inactive |  | inactive | inactive | inactive | inactive | inactive |  |  | inactive | inactive | 26.6 µM (active) |  | inactive | 23.7 µM (active) |  | inactive | inactive
